{"source": "PubChem BioAssay AID489036", "about": "(National Center for Advancing Translational Sciences (NCATS), 2010)", "note": "Results filed as inconclusive are left out. The source made the active and inactive calls. Calls follow the shape of the dose curve; as a rule, active = well fitted inhibition curve with a large enough effect; inconclusive = small, poorly fitted or top-dose-only effect, or effect the other way; inactive = flat fitted curve, though single readings scatter.", "data": [{"experiment": "VP16 selectivity assay for inhibitors of ROR gamma transcriptional activity", "conditions": "Drosophila Schneider Gal4-VP16 UAS-luciferase reporter, 20 h; series mostly up to 92.2 µM", "in_short": "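Luciferase luminescence read after 20 hr induction with 700 uM (final) copper sulfate at ambient temperature, following 1 hr compound pretreatment. Counter-screen uses Schneider cells carrying metallothionein-driven Gal4 DBD–VP16 and a UAS-Photinus luciferase reporter.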", "values": [{"smiles": "COc1cc(O)c(C(CC(=O)N2CCC(c3ccccc3)CC2)c2ccc(OC)c(OC)c2)c(OC)c1", "note": "(centres undefined)", "Potency": "inactive"}, {"smiles": "CCOC(=O)C1CCN(CC(=O)Nc2cc(C)nn2-c2nc3ccccc3s2)CC1", "Potency": "22.9 µM (active)"}, {"smiles": "Cc1ccc(OCCCC(=O)Nc2nc3ccccc3[nH]2)cc1", "Potency": "18.2 µM (active)"}, {"smiles": "COc1cc(O)c(C(CC(=O)N2CCCC(C)C2)c2ccccc2OC)c(OC)c1", "note": "(centres undefined)", "Potency": "inactive"}, {"smiles": "COc1ccc(-c2c[n+]3c(n2-c2ccc(C)cc2)CCCCC3)cc1", "Potency": "5.12 µM (active)"}, {"smiles": "CC(C)(C)c1ccc([S+](=O)([O-])Nc2ccccc2C(O)(C(F)(F)F)C(F)(F)F)cc1", "Potency": "11.5 µM (active)"}, {"smiles": "COc1cc(O)c(C(CC(=O)N2CCC(C)CC2)c2ccc3c(c2)OCO3)c(OC)c1", "note": "(centres undefined)", "Potency": "inactive"}, {"smiles": "Cc1cc(C)n(-c2nc(SCC(=O)O)c3c4c(sc3n2)CCCC4)n1", "Potency": "16.2 µM (active)"}, {"smiles": "COc1cc(O)c(C(CC(=O)N2CCCC(C#N)C2)c2ccc3c(c2)OCO3)c(OC)c1", "note": "(centres undefined)", "Potency": "inactive"}, {"smiles": "COc1cc(O)c(C(CC(=O)N2CCC[C@H](C)C2)c2ccc3c(c2)OCO3)c(OC)c1", "note": "(some centres undefined)", "Potency": "inactive"}, {"smiles": "COc1cc(O)c(C(CC(=O)N2CCCC(C)C2)c2ccc(C(C)C)cc2)c(OC)c1", "note": "(centres undefined)", "Potency": "25.7 µM (active)"}, {"smiles": "COC(=O)c1ccc(OCC(=O)c2ccc(O)cc2O)cc1", "Potency": "2.04 µM (active)"}, {"smiles": "CCOc1ccc(O)c(C(CC(=O)N2CCCC(C)C2)c2ccc3c(c2)OCO3)c1", "note": "(centres undefined)", "Potency": "inactive"}, {"smiles": "COc1cc(OC)c(C(CC(=O)N2CC(C)CC(C)C2)c2ccc3c(c2)OCO3)c(OC)c1", "note": "(centres undefined)", "Potency": "22.9 µM (active)"}]}]}
